Consider 57 compounds from PubChem BioAssay AID651814 (National Center for Advancing Translational Sciences (NCATS), 2012).

Out of some 2,100 compounds screened, about 590 (28%) were called active. Another 42% or so got no clear call; they are omitted. The list shows a part of the results. Unmarked numbers belong to inactive results. The call rests on the fitted dose curve; in most records, active means well fitted inhibition curve with a large enough effect; inconclusive means small, poorly fitted or top-dose-only effect; inactive means flat fitted curve, though single readings scatter.
Potency means the concentration at half of the fitted maximal effect.

Sequence of DNA dC->dU-editing enzyme APOBEC-3F (Homo sapiens) (Q8IUX4 whole entry, looked up): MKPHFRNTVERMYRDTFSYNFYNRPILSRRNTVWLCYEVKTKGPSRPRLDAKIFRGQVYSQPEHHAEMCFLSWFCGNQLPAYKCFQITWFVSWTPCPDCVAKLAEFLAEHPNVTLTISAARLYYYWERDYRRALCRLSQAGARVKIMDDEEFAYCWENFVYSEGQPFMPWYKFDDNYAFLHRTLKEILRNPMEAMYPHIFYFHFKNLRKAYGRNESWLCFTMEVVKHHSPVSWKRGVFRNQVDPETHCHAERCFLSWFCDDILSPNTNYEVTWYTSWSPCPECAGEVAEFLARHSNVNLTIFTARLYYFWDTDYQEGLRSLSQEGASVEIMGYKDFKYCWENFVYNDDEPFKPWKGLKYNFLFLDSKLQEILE

The assay deals with DNA dC->dU-editing enzyme APOBEC-3F (Homo sapiens) (UniProt Q8IUX4). The assay is described as follows: qHTS for inhibitors of Vif-A3F interactions: Cherry picks. Further: nearly all actives have a fitted effect of over 70% in size.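 On max response: % of control where 0% means no effect; active compounds raise eYFP fluorescence by blocking Vif-driven A3F loss.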 Particulars: HeLa A3F-eYFP + Vif (tagged APOBEC3F with the HIV-1 protein that degrades it), eYFP fluorescence, 24 h. The procedure, abridged:
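Read-out: yellow fluorescence (ex 488 nm, em 500-530 nm) by laser-scanning cytometer after 24 h compound exposure, several concentrations, at 37 deg C. Cells: HeLa line stably co-expressing Vif and C-terminally eYFP-tagged A3F; MG132 served as positive control.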
(In general: Quantitative high-throughput screening tests each substance at several concentrations.)
With `CCOC(=O)c1ccc(Nc2nc3ccccc3nc2NS(=O)(=O)c2ccc(Cl)cc2)cc1`, the max response was -8.48%.
`COc1ccc(OCCCC(=O)N2CCN(S(=O)(=O)c3cccc(F)c3)CC2)cc1`: the max response is -3.23%.
Take `CN(C)c1ccc(/C=C/c2ccnc3c(N)cccc23)cc1`: the Potency was 16.4 µM (active).
Still for that read-out and setting: with `N#C/C(=C/c1ccc(N2CCOCC2)o1)C(=O)NC1CCCCC1` the figure was 16.4 µM (active).
On to `Cc1ccc(NC(=O)/C=C/c2ccc([N+](=O)[O-])s2)c(C)c1`, for which the Potency was 5.17 µM (active).
For the compound `CCOC(=O)c1sc(NC(=S)NC(=O)c2ccco2)nc1C`, the max response is 0.261%.
On to `COc1ccccc1OCC(=O)N/N=C/C=C/c1ccc([N+](=O)[O-])o1`, for which the Potency was 10.3 µM (active).
On to `CC(=O)Nc1ccc(S(=O)(=O)Nc2nc3ccccc3nc2Nc2ccc(N)cc2)cc1`, for which the max response is -0.838%.
`N#Cc1cccc(NC(=O)CSc2ccc3c4c(cccc24)C(=O)c2ccccc2-3)c1`: the Potency was 2.31 µM (active).
Same read-out and setting: with `N#C/C(=C\c1cccc(O)c1)c1nc2ccccc2o1` the figure was 3.53 µM (active).
Take `CCOC(=O)c1ccc(NC(=O)Cn2ncc(Cl)c(Cl)c2=O)cc1`: the max response is -29.1%.
Turning to `C=CCN1C=CC(=CC=C(C#N)C#N)C=C1`, the Potency is 11.2 µM (active).
As for `CC(C)CCNC(=O)c1ccc2c(c1)NC(=O)C(CS(=O)(=O)Cc1cccc(Br)c1)N2` (configuration not stated), the max response was 0.102%.
For `O=C(CSc1n[nH]c(-c2ccccn2)n1)Nc1ccc(Cl)cc1`, the max response is 0.972%.
Take `CC(=O)n1c2ccccc2c2nc3ccccc3nc21`: the Potency is 11.6 µM (active).
Turning to `O=C(/C=C/c1ccccc1)Nc1ncn[nH]1`, the max response was -21.2%.
For `CCOC(=O)c1c(C)sc(-c2c(-c3ccccc3)[nH]c3[nH]c(=O)[nH]c(=O)c23)c1O`, the max response is -22.6%.
As to `Cc1ccc(C)c(NC(=O)N2CC=C(c3c[nH]c4ccccc34)CC2)c1`, the max response is -19.7%.
Still for that read-out and setting: with `CCCC1=[N+](CC(=O)c2ccc(Br)cc2)CCn2cccc21` the figure was -4.77%; with `COc1cccc(Nc2nc(Nc3ccc(Cl)c(C(=O)O)c3)nc(C)c2[N+](=O)[O-])c1`, -16.3%.
For the compound `COc1ccc(C(=O)C(C)[n+]2ccc(C)c3ccccc32)cc1[N+](=O)[O-]` (configuration not stated), the max response is 1.15%.
Take `COc1ccc(S(=O)(=O)N2CCN(C(=O)c3ccc([N+](=O)[O-])o3)CC2)cc1`: the max response is -3.97%.
Same read-out and setting: with `Cc1ccc(C(=O)CCC(=O)OCC(=O)Nc2ccccc2SCC#N)cc1` the figure was -8.08%.
On to `CCN(CC)c1ccc2c(c1)OC(N)=C(C#N)C2c1cccnc1` (configuration not stated), for which the Potency is 17.7 µM (active).
Consider `Cn1nnnc1SCc1nc2scc(-c3ccc(Cl)cc3)c2c(=O)[nH]1`, for which the max response is -13.9%.
With `CC1(C)Cc2c(sc3ncnc(NNC(=S)NCc4ccccc4)c23)CO1`, the max response was -20.8%.
With `N#CCSc1ccccc1NC(=O)COc1ccc(-c2nnco2)cc1`, the Potency was 17.7 µM (active).
As to `Nc1c(C(=O)N/N=C/c2ccccc2Cl)oc2nc(-c3ccccc3)cc(-c3ccco3)c12`, the Potency was 2.91 µM (active).
Take `Oc1ccc(C2=NNC(=NCc3ccc4c(c3)OCO4)SC2)c(O)c1`: the max response was -25%.
As for `CC(C)(C)NC(=S)N/N=C\c1ccc(-c2ccc([N+](=O)[O-])cc2)o1`, the Potency was 14.6 µM (active).
With `Cc1ccc(/C=N/NC(=O)CCCOc2ccc(Cl)cc2Cl)cc1`, the max response is -27.3%.
With `CCc1ccc(-c2cc(C(F)(F)F)n3nc(C(=O)Nc4cnn(Cc5ccc(C)cc5)c4)cc3n2)s1`, the Potency was 14.6 µM (active).
Same read-out and setting: with `CCCN1C(=O)S/C(=C\c2ccc(N3CCOCC3)o2)C1=O` the figure was 2.8 µM (active).
Take `Cc1ccc(NC(=O)Cc2ccc(-n3cccc3)cc2)c(C)c1`: the max response is -1.25%.
For `COc1ccc2c(n1)Sc1nc3ccccc3nc1N2`, the Potency is 4.11 µM (active).
Regarding `CCc1sc(-c2cc3ccc(O)cc3oc2=O)nc1-c1ccc(C)cc1`, the Potency is 4.11 µM (active).
The same measure, in the same setting: with `CN(C)c1ccc(C=C2SC(=S)NC2=O)cc1` the figure was 17.7 µM (active).
`COc1cccc(N2CC(O)=C(c3nc4ccccc4s3)C2=N)c1`: the Potency was 5.59 µM (active).
With `N#Cc1c(Nc2ccccc2)[n+]([O-])c2ccc(Cl)cc2[n+]1[O-]`, the max response was -2.22%.
Same read-out and setting: with `Oc1ccc(C=NNC(=S)Nc2ccc(F)cc2)c(O)c1` the figure was -2.9%; with `S=C(NN=Cc1ccccn1)Nc1ccccn1`, 1.89%.
For `Clc1ccc(/C=N/NC2=Nc3cccc4cccc2c34)cc1`, the Potency was 14.6 µM (active).
For `Cc1csc(NC(=O)CCC(=O)N(CC(=O)NC2CCCC2)Cc2ccccc2)n1`, the max response was 0.176%.
Still for that read-out and setting: to `CCS(=O)(=O)N1N=C(c2ccc(C)cc2)CC1c1cc2ccc(OC)cc2nc1Cl` (configuration not stated) belongs -11.9%.
In the case of `COc1ccc(C2CC(c3ccncc3)=NN2c2ccc(S(N)(=O)=O)cc2)cc1` (configuration not stated), the Potency was 16.4 µM (active).
Same read-out and setting: with `Cc1ccc2c(/C=C/c3c[nH]c4ccccc34)ccnc2c1C` the figure was 14.6 µM (active).
Regarding `C(=Cc1c[nH]c2ccccc12)c1nccc2ccccc12`, the Potency was 20.6 µM (active).
As for `C(=C\c1c[nH]c2ccccc12)/c1nccc2ccccc12`, the Potency is 10.3 µM (active).
With `c1ccc2c(c1)nc(N1CCOCC1)c1nnnn12`, the max response was -7.94%.
On the same count and under the same terms, to `COC(=O)c1sc(NC(=O)c2ccc([N+](=O)[O-])o2)c(C#N)c1C` belongs -29.9%.
With `CCOC(=O)CCc1ccc(NC(=O)/C=C/c2ccc([N+](=O)[O-])o2)cc1`, the Potency is 8.2 µM (active).
As for `O=C(Nc1ncccn1)c1ccc([N+](=O)[O-])o1`, the max response is -18.8%.
For `N#CCc1ccc(NC(=O)/C=C/c2ccc([N+](=O)[O-])o2)cc1`, the Potency is 4.11 µM (active).
Consider `O=C1C(=Cc2ccccc2[N+](=O)[O-])Cc2ccccc21`, for which the Potency was 18.4 µM (active).
The same measure, in the same setting: with `Nc1ccccc1C=C1Cc2ccccc2C1=O` the figure was 11.6 µM (active).
`O=[N+]([O-])c1ccccc1C=NNC(=S)NN=Cc1ccccc1[N+](=O)[O-]`: the max response was -27.9%.
On to `CCN1C/C(=C/c2cccc([N+](=O)[O-])c2)C(=O)/C(=C/c2cccc([N+](=O)[O-])c2)C1`, for which the max response is -17.2%.
